Source: PubChem BioAssay (National Center for Advancing Translational Sciences (NCATS))
gsp agonist: activates gsp, the McCune-Albright syndrome mutation; 340,000 tested, 0.13% active; Potency, µM (doses to about 76.9 µM), for inactives: at the top dose activation (cAMP increase), usual class: activators; AID 624287; gsp mutant cells, cAMP HTRF, 30 min; active means well fitted activation curve with a large enough effect; inconclusive means small, poorly fitted or top-dose-only effect, or another doubt; inactive means no such curve, though single readings can be large or run the other way; cell line not stated here;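 further: phosphodiesterase inhibitor Ro 20-1724 added with compounds to block cAMP breakdown; potency means the concentration at half of the fitted maximal effect; nearly all actives have a fitted effect of over 60% in size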
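Cells in DMEM/10% FBS with G418 were pretreated with compounds in DMSO plus […] (300 uM stock) for 30 min at 37C. cAMP was measured by HTRF (cAMP-d2 plus anti-cAMP antibody-K) after 30 min at room temperature.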
Tb PFK inh-1: inhibitors of T. brucei phosphofructokinase. O15648. 330,000 tested, 0.17% active. T. brucei PFK, ADP-Glo luminescence. Potency, µM (top dose mostly 57.5 µM), for the others: at the highest dose activity, negative = inhibition, actives largely listed as inhibitors. AID 485367;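 further: potency means the concentration at half of the fitted maximal effect; 0% = uninhibited 1x PFK enzyme wells and -100% = no-enzyme wells; nearly all actives have a fitted effect of over 60% in size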
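Activity is normalized to no-enzyme wells (full inhibition) and 1.25 nM enzyme wells (no inhibition). Reaction: 0.5 mM F6P, 0.1 mM ATP, 45 min RT, ADP-Glo luminescence; concentration-response curves fitted and classed by quality.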
gsp antagonist: antagonizes gsp, the McCune-Albright syndrome mutation; 340,000 tested, 0.4% active; Potency, µM (highest dose often 76.9 µM), inactives show at the highest dose activity change, negative = inhibition, hits mostly inhibitors; gsp-mutant cells, cAMP HTRF, 30 min; calls by dose curve; cell line not stated here;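 further: intracellular cAMP measured with PDE inhibitor Ro 20-1724 present during compound exposure; potency means the concentration at half of the fitted maximal effect; on the % scale 0 is the no-effect control and ±100 the full control effect; nearly all actives have a fitted effect of over 65% in size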
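HTRF cAMP measurement after 30 min RT detection following 30 min, 37C compound treatment alongside […] (added as 300 uM solution) in G418-selected cells seeded at 2000/well and grown 16–24 h.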
RXFP1 agonist: agonists of human relaxin receptor RXFP1; Q9HBX9; HEK293T-RXFP1 cAMP TR-FRET, 30 min; response scale: percent of porcine relaxin response, buffer zero; Potency, µM (series often up to 57.5 µM), for inactives: at the highest dose activation, actives largely listed as activators; 370,000 tested, 0.3% active; further: potency means the concentration at half of the fitted maximal effect; on the % scale 0 is the no-effect control and ±100 the full control effect; nearly all actives have a fitted effect of over 60% in size
Target sequence (Q9HBX9 whole entry, looked up): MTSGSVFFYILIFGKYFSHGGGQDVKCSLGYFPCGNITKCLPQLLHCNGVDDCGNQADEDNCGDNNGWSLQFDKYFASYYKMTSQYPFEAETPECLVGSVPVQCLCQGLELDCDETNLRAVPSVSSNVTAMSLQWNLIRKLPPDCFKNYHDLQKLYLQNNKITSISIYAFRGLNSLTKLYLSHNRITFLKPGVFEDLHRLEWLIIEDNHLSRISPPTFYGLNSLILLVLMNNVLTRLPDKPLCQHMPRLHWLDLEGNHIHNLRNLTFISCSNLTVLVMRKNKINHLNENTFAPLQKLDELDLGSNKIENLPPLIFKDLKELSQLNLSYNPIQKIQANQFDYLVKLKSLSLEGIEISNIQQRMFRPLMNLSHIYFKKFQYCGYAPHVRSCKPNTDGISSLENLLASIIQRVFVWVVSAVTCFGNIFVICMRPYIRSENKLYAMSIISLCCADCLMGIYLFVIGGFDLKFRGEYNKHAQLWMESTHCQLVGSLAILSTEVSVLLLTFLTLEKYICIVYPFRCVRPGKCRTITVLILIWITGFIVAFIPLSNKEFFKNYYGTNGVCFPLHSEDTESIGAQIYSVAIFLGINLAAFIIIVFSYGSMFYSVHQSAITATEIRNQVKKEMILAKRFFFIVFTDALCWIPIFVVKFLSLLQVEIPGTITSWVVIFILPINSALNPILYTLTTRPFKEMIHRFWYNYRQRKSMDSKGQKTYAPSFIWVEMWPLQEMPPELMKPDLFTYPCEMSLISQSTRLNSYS
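cAMP rise read by TR-FRET after 30 min, 37C compound exposure (up to 58 uM) in RXFP1-transfected HEK293 cells with Ro 20174 present. EC50 from Hill-equation fits, with 29 nM porcine relaxin as 100% and buffer as basal.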
RXFP1 antag: antagonists of human relaxin receptor RXFP1; activity change, negative = inhibition, % at 57.5 µM; HEK293-RXFP1, relaxin-stimulated cAMP HTRF, 30 min; active compounds read low; 350,000 tested, 0.59% active;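 active means activity change of -60% or lower, but not beyond a set lower limit; inconclusive means change between -60% and -40%, or beyond the set limit; inactive means change above -40%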; further: on the % scale 0 is the no-effect control and ±100 the full control effect
p53 reactivator: restores transcriptional activity of mutant p53. 320,000 tested, 0.063% active. AID 504706. Potency, µM (highest dose often 92.2 µM), inactives show at the top dose activity change, positive = activation, hits mostly activators. H1299 p53-A138V BP100-luciferase reporter, luminescence, 24 h; further: potency means the concentration at half of the fitted maximal effect; % of control where 0% means no effect; nearly all actives have a fitted effect of over 45% in size
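p53-null H1299 cells stably carrying temperature-sensitive p53-A138V and a BP100-luciferase reporter were pinned with compounds (4-point, 1:5 series) and held 24 hrs at 37 deg C. Luminescence was read 10 min after detection reagent.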
Tb PFK KinaseGlo: Tb phosphofructokinase inhibition, orthogonal luminescence | Tb PFK enzyme, ATP depletion, Kinase-Glo Plus luminescence | Potency, µM (highest dose often 57.5 µM), for the others: top-dose inhibition | 1,100 tested, 47% active | shares compounds with Tb PFK inh-1; calls by dose curve; further: potency means the concentration at half of the fitted maximal effect; nearly all actives have a fitted effect of over 60% in size
Tb PFK inh-2: validation of T. brucei phosphofructokinase inhibitors; shares compounds with Tb PFK inh-1; 1,100 tested, 41% active; Potency, µM (titrated, usually from 57.5 µM), for the others: at the highest dose activity change, negative = inhibition, usual class: inhibitors; purified T. brucei PFK, ADP-Glo luminescence, 45 min;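 further: potency means the concentration at half of the fitted maximal effect; plate controls were full PFK enzyme control for no effect and no enzyme control for full effect; nearly all actives have a fitted effect of over 60% in size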
* = called active by the depositor; u = inconclusive; x = no result shown; [ ] = another dose, or the depositor's remark. Only some compounds are listed: those with a hit (about 1.1% of all), similar ones and a draw of the others. Unless noted, the call rests on the fitted dose curve; in most records, active means well fitted curve in the direction sought with a large enough effect; inconclusive means small, poorly fitted or top-dose-only effect, or another doubt; inactive means no such curve, though single readings can be large; an effect the other way counts as inactive or inconclusive.

SMILES	gsp agonist	Tb PFK inh-1	gsp antagonist	RXFP1 agonist	RXFP1 antag	p53 reactivator	Tb PFK KinaseGlo	Tb PFK inh-2
CCCNC(=O)N1[C@H]2CC[C@@H]1C(C(=O)OC)=C(c1ccc(F)cc1OCc1ccccc1)C2	-43%	3%	0%	0%	x	-19%	x	x
C#C[C@]1(O)C=C[C@H]2[C@@H]3CCC4=CC(=O)CC[C@@H]4[C@H]3CC[C@@]21CC	x	x	x	x	-11	x	x	x
COC(=O)C1=C(c2cccc(C#N)c2)C[C@@H]2CC[C@H]1N2C(=O)NCc1ccc(F)cc1	-34%	-6%	4%	0%	x	-11%	x	x
CNc1cc(CSC)nc(SCc2ccc(Cl)c(Cl)c2)n1	20%	21µM*	4%	3%	-10	0%	5.4µM*	8.5µM*
CCN1CCN(Cc2nc3ccc([N+](=O)[O-])cc3c(=O)n2-c2ccccc2F)CC1	0%	-12%	-21%	-1%	-18	-6%	x	x
Cc1nc(SCc2ccc(Cl)c(Cl)c2)n[nH]1	0%	21µM*	-7%	0%	7	6%	12µM*	u
CC(=NCCCN1CCOCC1)c1c(O)[nH]c(=O)[nH]c1=O	25%	-3%	0%	2%	-11	-1%	x	x
N#Cc1cccc(NC(=O)CSc2nc3c(cc2C#N)N2CCC3CC2)c1	x	x	x	1%	x	x	x	x
Cc1ccc(C)c(OCCCC(=O)Nc2ccc(N3CCOCC3)cc2)c1	x	u	x	0%	x	4%	16%	-5%
CCOc1cc(C(=O)OCc2ccc([N+](=O)[O-])cc2)ccc1OCC(=O)N1CCOCC1	11%	u	-24%	2%	-9	1%	15µM*	27µM*
C[C@@H]1NCCc2cc(O)c(O)cc21	x	u	3%	-1%	x	-8%	8.5µM*	u
COC(=O)c1sc(NC(=O)c2cc(-c3ccccc3)nc3ccccc23)c(C#N)c1C	-13%	6.7µM*	u	2%	-19	3%	8.5µM*	15µM*
CC(C)Oc1ccc(Cc2c(O)[nH]c(=O)[nH]c2=O)cc1	-24%	-5%	-6%	-1%	13	7%	x	x
O=C(O)c1ccc(N=Nc2c(O)[nH]c3cc(Cl)ccc23)cc1	1%	u	u	0%	-13	5%	-25%	u
N#Cc1cccc(NC(=O)c2sc3nc4c(cc3c2N)N2CCC4CC2)c1	x	x	x	21%	1	x	x	x
Oc1cc2c(cc1CN1CCN(c3ccccc3)CC1)CCC2	25%	-2%	14%	0%	-6	12%	x	x
CC(=O)c1c(C)nc(-c2ccc(Cl)cc2)nc1N	0%	u	25%	2%	0	7%	u	u
O=C(Nc1ccc(Cl)c([N+](=O)[O-])c1)c1ccncc1	-24%	u	11%	2%	6	-3%	u	u
C1CCC2CCCCC2C1 (stereo not given)	x	-5%	-1%	0%	x	3%	x	x
CNC(=O)O/N=C/c1nn(C(=O)C(C)(C)C)cc1Br	1%[15.4 µM]	-1%	2%	0%	-13	7%	x	x
O=C(N[C@@H]1N=C(c2ccccc2F)c2cccc3c2N(CC3)C1=O)c1cc2ccccc2[nH]1	x	x	x	x	-34	x	x	x
CCc1c(C(=O)NN2C(=O)C3C4CCC(O4)C3C2=O)csc1C (stereo not given)	-27%	-1%	2%	0%	3	22%	x	x
